Data from PubChem BioAssay AID1159580 (chemical genetic matrix, 2015).
“And” between values parts separate entries of the source, which are not always exact repeats. Equal entries are not always repeated. Among all 5,500 compounds or so, about 2,000 (36%) were called active. Not shown: some 18% with an inconclusive outcome. No stated cut-off is given here; in the data, active means normalized growth mostly below about 0.91 (no sharp cut-off); inconclusive means no clear call, values can overlap the other calls; inactive means mostly above about 0.92. Some of the results follow.

Assay: chemical genetic growth profiling, strain panel (AID 1159580);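 further: tested at 20 µM; growth read once vehicle control cultures reached saturation at 30 °C; 1 = growth at the plate median or of vehicle wells; lower values mean less growth of the strain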
Details: S. cerevisiae deletion strains, growth OD

Measured: normalized growth

COC(=O)[C@H]1[C@H]2C[C@H]3c4[nH]c5cc(OC)ccc5c4CCN3C[C@H]2C[C@@H](OC(=O)c2cc(OC)c(OC)c(OC)c2)[C@@H]1OC
inactive: locus YAL021C, strain ccr4, hits give low values 0.989 | locus YAL026C, strain drs2, hits give low values 1.02 | locus YAL030W, strain snc1, hits give low values 1.01 | locus YBL061C, strain skt5, hits give low values 1.02 | locus YBR009C, strain hhf1, hits give low values 0.996 | locus YBR021W, strain FUR4, hits give low values 0.998 | locus YBR023C, strain chs3, hits give low values 1.01 | locus YBR171W, strain sec66, hits give low values 1.02 | locus YBR229C, strain ROT2, hits give low values 1 | locus YBR231C, strain swc5, hits give low values 1.01 | locus YBR279W, strain paf1, hits give low values 1.01 | locus YCL011C, strain gbp2, hits give low values 1.01 | locus YCL016C, strain dcc1, hits give low values 1.01 | locus YCL029C, strain bik1, hits give low values 0.971 | locus YCL061C, strain MRC1, hits give low values 1.01 | locus YCL069W, strain vba3, hits give low values 1.01 | locus YCR088W, strain abp1, hits give low values 1.01 | locus YDL005C, strain med2, hits give low values 1.01 | locus YDL035C, strain GPR1, hits give low values 1.05 | locus YDL040C, strain nat1, hits give low values 1.01 | locus YDL074C, strain BRE1, hits give low values 0.976 | locus YDL101C, strain DUN1, hits give low values 0.986 | locus YDL185W, strain tfp1, hits give low values 0.966 | locus YDL192W, strain arf1, hits give low values 1.02 | locus YDR001C, strain nth1, hits give low values 1.01 | locus YDR069C, strain doa4, hits give low values 1 | locus YDR101C, strain arx1, hits give low values 0.977 | locus YDR137W, strain rgp1, hits give low values 1.03 | locus YDR159W, strain sac3, hits give low values 1.02 | locus YDR162C, strain NBP2, hits give low values 1.02 | locus YDR195W, strain ref2 1 | locus YDR297W, strain sur2, hits give low values 1.01 | locus YDR318W, strain mcm21, hits give low values 0.992 | locus YDR334W, strain swr1, hits give low values 1.02 | locus YDR335W, strain msn5, hits give low values 1.02 | locus YDR388W, hits give low values 0.983 | locus YDR392W, strain spt3, hits give low values 0.925 | locus YDR502C, strain sam2, hits give low values 0.929 | locus YEL003W, strain gim4, hits give low values 1.02 | locus YEL037C, strain rad23, hits give low values 1.02 | locus YEL061C, strain CIN8 (second series), hits give low values 1.01 | locus YEL061C, strain CIN8, hits give low values 1 | locus YER015W, strain faa2, hits give low values 1 | locus YER016W, strain bim1, hits give low values 1.01 | locus YER110C, hits give low values 0.975 | locus YER111C, strain swi4, hits give low values 1.01 | locus YER155C, strain BEM2 (second series), hits give low values 0.975 | locus YER155C, strain BEM2, hits give low values 1 | locus YER167W, strain BCK2, hits give low values 1.01 | locus YFR010W, strain ubp6, hits give low values 1.01 | locus YGL078C, strain dbp3, hits give low values 1.02 | locus YGL086W, strain mad1, hits give low values 0.999 | locus YGL167C, strain pmr1, hits give low values 1.02 | locus YGL173C, strain kem1, hits give low values 1.02 | locus YGL227W, strain vid30, hits give low values 1.01 | locus YGL240W, strain doc1, hits give low values 0.997 | locus YGL248W, strain PDE1, hits give low values 0.987 | locus YGL253W, strain hxk2, hits give low values 1.02 | locus YGR135W, strain pre9, hits give low values 1 | locus YGR252W, strain gcn5, hits give low values 1.06 | locus YHR013C, strain ard1, hits give low values 0.995 | locus YHR027C, strain rpn1, hits give low values 1.02 | locus YHR030C, strain SLT2, hits give low values 1.01 and 0.978 | locus YHR079C, strain IRE1 (second series), hits give low values 0.982 | locus YHR079C, strain IRE1, hits give low values 0.968 | locus YHR094C, strain hxt1, hits give low values 0.993 | locus YHR129C, strain ARP1, hits give low values 1 | locus YHR142W, strain chs7, hits give low values 1.01 | locus YHR200W, strain rpn10, hits give low values 0.992 | locus YIL066C, strain RNR3, hits give low values 1.01 | locus YIL073C, strain SPO22, hits give low values 0.923 | locus YIL125W, strain kgd1, hits give low values 1.02 | locus YIR030C, strain dcg1, hits give low values 0.994 | locus YJL092W, strain hpr5, hits give low values 1.01 | locus YJL095W, strain BCK1 (second series), hits give low values 1.01 | locus YJL095W, strain BCK1, hits give low values 0.958 and 0.964 | locus YJL115W, strain asf1, hits give low values 1.01 | locus YJL129C, strain trk1, hits give low values 1 | locus YJL134W, strain LCB3, hits give low values 0.996 | locus YJL154C, strain vps35, hits give low values 1 | locus YJL164C, strain tpk1, hits give low values 1 | locus YJL166W, strain qcr8, hits give low values 0.987 | locus YJL168C, strain set2, hits give low values 0.991 | locus YJL187C, strain SWE1 (second series), hits give low values 0.979 | locus YJL187C, strain SWE1, hits give low values 1.01 | locus YJR043C, strain POL32, hits give low values 1.07 | locus YJR066W, strain TOR1, hits give low values 0.92 | locus YJR075W, strain HOC1, hits give low values 0.982
